MBNL1-CUG inh: blocks human MBNL1 binding to CUG repeat RNA; Q9NR56; TR-FRET MBNL1-His/biotin-(CUG)12 binding, 665/545 ratio; Potency, µM (series often up to 57.5 µM), for the others: at the top dose activity change, negative = inhibition, hits mostly inhibitors; 280,000 compounds, 0.036% hits; AID 2675; active = well fitted inhibition curve with a large enough effect in the signal ratio, with a control signal flat, not every such curve was filed as active; inconclusive = small, poorly fitted or top-dose-only effect, or effect the other way, or a change in a side signal; inactive = no such curve, though single readings can be large or run the other way; the % refers to the signal ratio; note: potency is the fitted concentration of half-maximal effect; % is set by controls: 0 for no effect and ±100 for the full control effect
Target sequence (Q9NR56 whole entry, looked up): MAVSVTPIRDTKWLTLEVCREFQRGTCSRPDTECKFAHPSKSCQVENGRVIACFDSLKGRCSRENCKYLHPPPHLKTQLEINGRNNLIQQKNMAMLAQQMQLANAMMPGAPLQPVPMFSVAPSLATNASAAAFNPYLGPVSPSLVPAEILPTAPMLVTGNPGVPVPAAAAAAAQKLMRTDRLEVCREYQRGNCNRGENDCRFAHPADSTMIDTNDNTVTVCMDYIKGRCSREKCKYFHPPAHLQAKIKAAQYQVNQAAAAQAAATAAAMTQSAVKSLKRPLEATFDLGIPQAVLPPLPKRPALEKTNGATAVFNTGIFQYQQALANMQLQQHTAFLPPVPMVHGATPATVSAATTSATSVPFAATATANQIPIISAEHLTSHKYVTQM
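MBNL1-His + Biotin-(CUG)12, cpd titration 92 nM–58 uM; Tb anti-His Ab 0.055 ng/ul, SA-XL665 5 nM (final); 60 min RT; ratiometric 665/545 nm, Ex 340 nm; normalized to buffer and full-complex controls.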
TSHR antag: human thyrotropin receptor antagonism. P16473. TSHR-expressing cells, TSH-stimulated cAMP HTRF, 2 h; hits give low values. activity change, negative = inhibition, % at 11.5 µM. 330,000 compounds, 0.2% hits;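 active = activity change below a set negative limit, meaning inhibition stronger than a set level, cut at about -70% in these data; inconclusive = activity change between two set negative limits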; note: % is set by controls: 0 for no effect and ±100 for the full control effect
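Competitive HTRF cAMP read-out (cryptate anti-cAMP antibody, cAMP-d2; 30 min, room temperature) in freshly harvested TSHR cells. Compounds added before TSH at EC80 (4nM final), followed by 2 hours' incubation at 37 deg C.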
CBFb RUNX1 block: CBF-beta/RUNX1 interaction disruption | Q01196+Q13951 | AlphaScreen CBFb-His/RUNX1-biotin binding, biochemical | Potency, µM (top dose mostly 59.8 µM), for inactives: at the top dose activity, negative = inhibition, usual class: inhibitors | 230,000 tested, under 10 active; note: % of control where 0% means no effect
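Read-out: AlphaScreen. Format: His-CBF-beta with biotinylated RUNX1 (30 nM each) preincubated 20 min, compound 15 min, Ni-chelate plus streptavidin beads 90 min; room temperature throughout.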
TSG101-PTAP inh: blocks PTAP/TSG101 interaction to inhibit HIV-1 budding. Fluorescence polarization, FITC-PTAP peptide / Tsg101 binding. Q99816. 340,000 tested, under 10 active. Potency, µM (top dose mostly 115 µM), for inactives: at the highest dose activity change, negative = inhibition, actives largely listed as inhibitors; active = well fitted inhibition curve with a large enough effect in the main read-out, with a control signal flat, not every such curve was filed as active; inconclusive = small, poorly fitted or top-dose-only effect, or effect the other way, or a change in a side signal; inactive = no such curve, though single readings can be large or run the other way; note: potency is the fitted concentration of half-maximal effect; % of control where 0% means no effect
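Compounds were pin-transferred onto Tsg101 binding domain (10 uM final) in HEPES pH 7.5 buffer, then FITC-PTAP peptide was added at 50 nM final. After 20 min at RT, polarization reported peptide displacement across a qHTS concentration series.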
a7 integrin act: activates integrin-mediated alleviation for muscular dystrophy; alpha7betagal myoblasts, beta-gal FDG fluorescence, 48 h; Potency, µM (series often up to 38.3 µM), for inactives: top-dose activation, most hits filed as activators; 350,000 compounds, 0.064% hits; AID 624291;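 note: potency is the fitted concentration of half-maximal effect; 100% = response of the positive control SU9516; nearly all actives have a fitted effect of over 60% in size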
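alpha7betagal+/- myoblasts (passage 13, 250/well) treated 48 h at 37C with compounds at 1:260 dilution of DMSO stock. Lysed, then beta-galactosidase activity read as FDG fluorescence (ex 480/em 540) after 30 min, with pre-read for autofluorescence.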
TCR act: activates T cell receptor signaling | AID 504894 | primary human leukocytes, anti-CD3, IL-2 HTRF, 48 h | Potency, µM (titrated, usually from 9.22 µM), inactives show at the top dose activation of IL-2 secretion, hits mostly activators | 330,000 tested, under 10 active; note: % of control where 0% means no effect
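IL-2 produced over 48 hr by a-CD3 bead-stimulated primary human leukocytes exposed to compounds was detected with a homogeneous time-resolved FRET immunoassay, 665nm acceptor signal after 320nm excitation.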
MBNL1 TRFRET: blocks human MBNL1 binding to CUG repeat RNA, TR-FRET validation | shares compounds with MBNL1-CUG inh | TR-FRET MBNL1-His / biotin-(CUG)12 binding, 60 min | Potency, µM (doses to about 57.6 µM), without a hit: top-dose activity change, negative = inhibition, usual class: inhibitors | 140 compounds, 50% hits | AID 493199
MBNL1-CUG Alpha: MBNL1-CUG RNA binding inhibition, AlphaScreen validation; 140 compounds, 30% hits; shares compounds with MBNL1-CUG inh; AlphaScreen MBNL1-His / biotin-(CUG)12 binding; Potency, µM (doses to about 57.7 µM), for inactives: top-dose activity, negative = inhibition, usual class: inhibitors
* = called active by the depositor; [ ] = another dose, or the depositor's remark. Only some compounds are listed: those with a hit (about 0.26% of all), similar ones and a draw of the others. Unless noted, calls come from the whole dose curve; as a rule, active = well fitted curve in the direction sought with a large enough effect; inconclusive = small, poorly fitted or top-dose-only effect, or another doubt; inactive = no such curve, though single readings can be large; an effect the other way counts as inactive or inconclusive.

`CC(O)C(C)OC(=O)[C@@H]1C[C@@H]2c3cccc4c3c(cn4C(C)C)C[C@H]2N(C)C1` (stereo partly specified) gave CBFb RUNX1 block inconclusive, MBNL1 TRFRET inconclusive and MBNL1-CUG Alpha -44%.
`CN(C)C(=O)Nc1cccc(C(F)(F)F)c1` gave CBFb RUNX1 block 6%[21.7 µM].
`COc1cc(C=C(C#N)C#N)cc(O)c1O` gave CBFb RUNX1 block 10%.
`O=C(Cn1nc(-c2ccc(Cl)cc2)ccc1=O)N1CCC2(CC1)OCCO2` gave MBNL1-CUG inh 4%, TSHR antag 0, CBFb RUNX1 block -2%, TSG101-PTAP inh 0%, a7 integrin act 11µM* and TCR act 11%.
OCC[n+]1c2ccccc2nc2ccc(N3CCOCC3)cc21 was read as MBNL1-CUG inh inconclusive, TSHR antag -71*, CBFb RUNX1 block inconclusive, TSG101-PTAP inh -3%, a7 integrin act -6% and TCR act 4%.
For c1ccc(-c2cc(-c3ccccc3)[n+](-c3ccccc3)c(-c3ccccc3)c2)cc1 the results were MBNL1-CUG inh inconclusive, TSHR antag -78*, CBFb RUNX1 block -1%, TSG101-PTAP inh -12%, a7 integrin act -72% and TCR act 1%.
`CC(C)(C)c1cc(C=C(C#N)C#N)cc(C(C)(C)C)c1O` gave TSHR antag -81*, CBFb RUNX1 block -9%, TSG101-PTAP inh 1% and TCR act 1%.
Screening Cc1ccc(-c2cc(-c3ccccc3)cc(-c3ccccc3)[n+]2-c2ccccc2)cc1 returned TSHR antag -94*, TSG101-PTAP inh 2%, a7 integrin act -41% and TCR act 0%.
`Cc1ccc(-c2cc(-c3ccc(C)cc3)[n+](-c3ccccc3)c(-c3ccc(C)cc3)c2)cc1` gave TSHR antag inconclusive, TSG101-PTAP inh 0%, a7 integrin act -41% and TCR act -2%.
`COc1c(C(C)(C)C)cc([N+](=O)[O-])c(C)c1[N+](=O)[O-]` gave CBFb RUNX1 block 27%[21.7 µM].
